Values without a mark were called inactive. Results filed as inconclusive are left out. Calls of active or inactive are those of the source. Unless noted, calls come from the whole dose curve; as a rule, active = well fitted curve in the direction sought with a large enough effect in the repeat runs; inconclusive = weak or mixed curves; inactive = no such curve, though single readings can be large; an effect the other way counts as inactive or inconclusive.

We go through 19 molecules from PubChem BioAssay (Tox21).

A short description of experiment [1]: A CellTox Green Cytotoxicity Assay to monitor cytotoxicity in HepG2 cells - 8 hour (AID 1224890). Note: nearly all actives have a fitted effect of over 45% in size. An outline of the steps: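 Measurements at 0, 8, 16, 24, 32 and 40 h of treatment captured CellTox Green fluorescence in HepG2 cells that had been co-plated with reagent and preincubated 5 h at 37 C/5% CO2.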
The nature of experiment [2]: qHTS assay to identify small molecule antagonists of the estrogen receptor alpha (ER-alpha) signaling pathway using the BG1 cell line in the presence of 0.1 nM 17-beta-estradiol - cell viability counter screen (AID 1259241). Note: nearly all actives have a fitted effect of over 40% in size. An outline of the steps: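 In this screen, hormone-deprived VM7Luc4E2 cells were seeded at 4,000 per well, dosed with compound and 0.1 nM estradiol final, and incubated 22 hr at 37C and 5% CO2; fluorogenic live-cell protease signal reported viability.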

Experiment [3] can be described thus: qHTS assay to identify small molecule antagonists of the androgen receptor (AR) signaling pathway using the MDA cell line in the presence of 0.5 nM R1881 - cell viability counter screen (AID 1259242). Note: nearly all actives have a fitted effect of over 45% in size. An outline of the steps:
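Concentration-response screen of compounds for toxicity in MDA-kb2 reporter cells: 16 hr at 37C with 0.5 nM R1881, endpoint live-cell protease fluorescence measured in the reporter wells.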
A general note: qHTS replaces the single test concentration by a dilution series.

The target in experiment [4] is Estrogen receptor (Homo sapiens) (UniProt P03372). The experiment can be described thus: qHTS assay to identify small molecule antagonists of the estrogen receptor alpha (ER-alpha) signaling pathway using the BG1 cell line in the presence of 0.1 nM 17-beta-estradiol (AID 1259244). Note: nearly all actives have a fitted effect of over 50% in size. Note: potency is the fitted concentration of half-maximal effect. An outline of the steps: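 Compounds were tested against 0.1 nM (final) 17beta-estradiol in VM7Luc4E2 cells, which express full-length ER-alpha and an ERE-luciferase reporter; luminescence was recorded following 22 h exposure.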
Chain of Estrogen receptor (Homo sapiens) (P03372 whole entry, looked up): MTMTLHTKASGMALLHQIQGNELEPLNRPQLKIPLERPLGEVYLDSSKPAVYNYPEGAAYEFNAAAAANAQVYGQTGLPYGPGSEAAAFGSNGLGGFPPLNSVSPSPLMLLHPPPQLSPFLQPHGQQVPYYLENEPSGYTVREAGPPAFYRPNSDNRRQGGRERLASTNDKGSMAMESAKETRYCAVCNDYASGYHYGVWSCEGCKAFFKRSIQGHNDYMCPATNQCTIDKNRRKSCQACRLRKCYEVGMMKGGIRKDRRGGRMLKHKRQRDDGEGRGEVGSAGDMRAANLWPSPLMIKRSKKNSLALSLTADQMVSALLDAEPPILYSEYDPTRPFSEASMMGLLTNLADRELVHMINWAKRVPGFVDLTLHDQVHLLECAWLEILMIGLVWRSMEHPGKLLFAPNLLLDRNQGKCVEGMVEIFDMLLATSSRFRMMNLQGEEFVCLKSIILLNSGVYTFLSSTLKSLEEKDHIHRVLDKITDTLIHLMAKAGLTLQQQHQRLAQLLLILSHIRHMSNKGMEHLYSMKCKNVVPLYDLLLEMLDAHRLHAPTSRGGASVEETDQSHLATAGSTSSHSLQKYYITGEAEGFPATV

Experiment [5] can be described thus: qHTS assay to identify small molecule HDAC inhibitors (AID 1259364).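 Note: wild-type HCT-116 cells with endogenous class I/II HDAC activity; top concentration of the series differs between compounds; nearly all actives have a fitted effect of over 45% in size.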 The essentials:
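Screening used wild-type human colon HCT-116 cells incubated overnight, dosed with compounds for 2 hours, and assayed with a homogeneous luminogenic HDAC I/II reagent for 30 minutes at room temperature.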

A short description of experiment [6]: qHTS assay to identify small molecule HDAC inhibitors - cell viability counter screen (AID 1259365). Note: series mostly up to about 92 µM; nearly all actives have a fitted effect of over 50% in size. An outline of the steps:
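Measured quantity is CellTiter-Glo luminescence from wild-type HCT-116 cells after compound incubation of 2hr at 37C, 5% CO2; reagent developed 30min at room temperature.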

Experiment [7] can be described thus: qHTS assay to identify small molecule agonists of the sonic hedgehog signaling (Shh) pathway - cell viability counter screen (AID 1259366). Note: nearly all actives have a fitted effect of over 50% in size. The essentials: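 In quantitative high-throughput format, 3T3 Gli1-Luc cells were exposed to compounds for 24hr and multiplexed for viability using CellTiter-Fluor, incubated 1hr at 37C before the fluorescence read.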
Experiment [8] in a line: qHTS assay to identify small molecule antagonists of the sonic hedgehog signaling (Shh) pathway - cell viability counter screen (AID 1259367). Note: nearly all actives have a fitted effect of over 55% in size. An outline of the steps: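 Conditioned medium drove Shh signaling in 3T3 Gli1-Luc cells exposed to compounds at 37C and 5% CO2. Viability was determined from CellTiter-Fluor fluorescence, with reagent incubated 1 hr after 23 hr of treatment.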

Experiment [9] in a line: qHTS assay to identify small molecule phospholipidosis (PLD) inducers (AID 1259344; active = well fitted curve in the direction sought with a large enough effect; an effect the other way counts as inactive or inconclusive). An outline of the steps: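 After 4 h attachment on collagen I, HepG2 cells were dosed with compound alongside LipidTOX Red, kept 24 h at 37 C, fixed, and imaged for lamellar phospholipid pits.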
% is set by controls: 0 for no effect and ±100 for the full control effect.

In the case of `ON(Cc1ccccc1)Cc1ccccc1`, the Potency result in experiment [1], in experiment [2], in experiment [3], in [4], in experiment [5] and in [6] was “inactive” each time. In addition, the Potency entry in experiment [7] and in experiment [8] was “inactive” throughout.
Consider `C/C(=N/NC(=O)c1ccncc1)C(=O)O`, for which the Potency result in experiment [1], in experiment [2], in experiment [3], in experiment [4], in [5] and in experiment [6] was “inactive” each time. The Potency result in experiment [7] and in experiment [8] was “inactive” each time.
For the molecule `CNC(=S)NC`, the Potency result in experiment [1], in experiment [2], in experiment [3], in experiment [4], in experiment [5] and in experiment [6] was “inactive” in each case. In addition, the Potency result in experiment [7] is “inactive”.
As for `CC(C)CCCC(=O)O`, the Potency result in [1], in experiment [2], in experiment [3], in [4], in experiment [5] and in [6] was “inactive” each time. Also, the Potency result in experiment [7] and in experiment [8] was “inactive” in each case.
In the case of `CC(=O)Nc1ccccc1C`, the Potency result in experiment [1], in experiment [2], in experiment [3], in experiment [4], in [5] and in experiment [6] was “inactive” each time. Further, the Potency entry in [7] and in experiment [8] was “inactive” throughout.
As for `COC(OC)(C(=O)c1ccccc1)c1ccccc1`, the Potency entry in experiment [1], in experiment [2], in [3], in [4], in experiment [5] and in experiment [6] was “inactive” each time. Moreover, the Potency result in [7] was “inactive”.
Take `O=C(/C=C/c1ccccc1)OCCCc1ccccc1`: the Potency entry in [1], in experiment [2], in experiment [3], in experiment [4], in experiment [5] and in [6] was “inactive” in each case. The Potency result in experiment [7] and in experiment [8] was “inactive” throughout.
With `CCn1nc(C)c2c1C(=O)NCC(c1ccc(O)cc1)=N2`, the Potency entry in experiment [1], in experiment [2], in [3], in experiment [4], in experiment [5] and in [7] was “inactive” throughout.
Take `CC(COc1ccc(C(C)(C)C)cc1)OS(=O)OCCCl` (stereo unspecified): the Potency entry in [1], in experiment [2], in [3], in [5], in [6] and in [7] was “inactive” each time. The Potency entry in experiment [8] was “inactive”. Also, in experiment [4], the Potency is 1.38 µM (active).
With `CCCCC(CC)C(=O)OCCOCCOCCOCCOC(=O)C(CC)CCCC` (stereo unspecified), the Potency result in experiment [1], in experiment [2], in experiment [3], in [4], in experiment [5] and in experiment [6] was “inactive” each time. The Potency entry in experiment [7] is “inactive”.
Consider `O=C(O)c1cccnc1C(=O)O`, for which the Potency result in [1], in experiment [2], in experiment [3], in experiment [4], in experiment [5] and in experiment [6] was “inactive” throughout. Also, the Potency entry in experiment [7] is “inactive”.
On to `CCCCCCCCCCCCCCCCBr`, for which, in experiment [1], the cytotoxicity increase is -4.5% [at 15.8 µM]. Further, the activity change, negative = cytotoxicity in [2] is 1.42% [at 19 µM]; in [6], 1.54% [at 19 µM]. For the same molecule, the viability change, negative = cytotoxic in experiment [3] is 2.08% [at 19 µM]; in [7], -1.13% [at 19 µM]. The values for the activity change, negative = inhibition in [4] and in experiment [5] were 3% [at 19 µM] and 4.52% [at 19 µM], respectively.
Consider `CCC(C)(O)CCC=C(C)C` (stereo unspecified), for which the Potency result in experiment [1], in experiment [2], in experiment [3], in experiment [4], in experiment [5] and in experiment [6] was “inactive” throughout. The Potency result in experiment [7] and in experiment [8] was “inactive” each time.
As to `CC(=O)Oc1ccc(C(=C2CCCCC2)c2ccc(OC(C)=O)cc2)cc1`, the Potency entry in experiment [1], in experiment [2], in [3], in [4], in [6] and in experiment [7] was “inactive” in each case. The Potency result in experiment [8] was “inactive”. Besides, the call in experiment [9] was inactive.
For the molecule `CC1=CC(O)CC(C)(C)C1` (stereo unspecified), the Potency entry in experiment [1], in [2], in [3], in experiment [4], in [5] and in experiment [6] was “inactive” in each case. Moreover, the Potency entry in experiment [7] and in [8] was “inactive” each time.
Take `CN(C)CCOC1=Cc2ccccc2Sc2ccc(Cl)cc21`: the Potency entry in experiment [1], in experiment [2], in experiment [3], in experiment [4], in experiment [6] and in experiment [8] was “inactive” in each case. Moreover, the outcome in experiment [9] was inactive.
For `CC(C)c1nnc2ccc(-c3ocnc3-c3cc(F)ccc3F)cn12`, the Potency entry in experiment [1], in [2], in experiment [3], in experiment [5], in experiment [6] and in experiment [7] was “inactive” each time. In addition, in experiment [8], the Potency result is “inactive”. In experiment [4], the Potency is 30.6 µM (active).
Take `C/C=C/C=C/CCCCCCCO`: the Potency entry in experiment [1], in experiment [2], in [3], in [4], in experiment [5] and in experiment [6] was “inactive” throughout.
Consider `N#C[C@@H]1C[C@@H]2C[C@@H]2N1C(=O)[C@@H](N)C12CC3CC(CC(O)(C3)C1)C2`, for which the Potency entry in [1], in [2], in experiment [3], in experiment [4], in experiment [7] and in [8] was “inactive” throughout. Also, the PLD induction in [9] was -3.21% [at 7.66 µM].
